Shown are actives, neighbours in structure and some others; about 0.8% of the full set was active somewhere.
TDP1 block = qHTS Assay for Inhibitors of Tyrosyl-DNA Phosphodiesterase (TDP1); recombinant TDP1, AlphaScreen DNA substrate cleavage; Potency, µM (doses to about 130 µM), without a hit: at the highest dose activity change, negative = inhibition, most hits filed as inhibitors; 0.28% of 350,000 active; AID 485290, 2010; also: potency is read from the fitted curve at half-maximal effect; nearly all actives have a fitted effect of over 40% in size
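Signal: AlphaScreen proximity between streptavidin donor and anti-FITC acceptor beads on intact substrate. Reaction: Tdp1 1 nM, substrate 15 nM final, 5 min RT after 15 min compound preincubation.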
PI4K2A block = qHTS for small molecular inhibitors of PI4K2A; Phosphatidylinositol 4-kinase type 2-alpha (Homo sapiens), Q9BTU6; purified PI4K2A, ADP-Glo luminescence, 1 h; active compounds read low; activity change, negative = inhibition, % at 76.9 µM; 0.13% of 420,000 active; AID 1346378, 2018; in the data active = activity change below about -50%; inconclusive = mostly about -30% to -49%;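 also: -100% = wells without enzyme as full effect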
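Compounds are screened against recombinant PI4K2A using PI as substrate and ATP, the latter dispensed at 300 microM. Reactions run one hour at ambient temperature before ADP-Glo detection; full inhibition defined by wells lacking enzyme.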
APE1 inh-1 = qHTS Assay for Inhibitors of the Human Apurinic/apyrimidinic Endonuclease 1 (APE1); Potency, µM (titrated, usually from 65.8 µM), for inactives: top-dose activity change, negative = inhibition, actives largely listed as inhibitors; AID 2517, 2012; recombinant APE1, TAMRA/BHQ-2 abasic DNA cleavage fluorescence; DNA repair nuclease/redox regulator APEX1 (Homo sapiens), P27695; 0.35% of 350,000 active;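 also: potency is read from the fitted curve at half-maximal effect; plate controls were vehicle for no effect and reference inhibitor for full effect; nearly all actives have a fitted effect of over 55% in size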
Target sequence (P27695 whole entry, looked up): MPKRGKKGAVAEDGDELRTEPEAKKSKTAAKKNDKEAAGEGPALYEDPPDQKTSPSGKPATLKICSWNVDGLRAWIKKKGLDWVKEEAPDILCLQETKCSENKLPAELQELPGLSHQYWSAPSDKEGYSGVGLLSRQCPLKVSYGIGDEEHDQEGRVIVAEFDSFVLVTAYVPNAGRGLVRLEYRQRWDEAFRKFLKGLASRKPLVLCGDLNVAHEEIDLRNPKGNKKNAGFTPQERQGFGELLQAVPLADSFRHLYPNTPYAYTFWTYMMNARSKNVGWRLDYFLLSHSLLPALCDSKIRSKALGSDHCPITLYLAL
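Activity was derived from the fluorescence gain between first and third kinetic reads (60 s intervals, ex 525/em 598 nm) after 50 nM THF-abasic TAMRA/BHQ-2 duplex was added to 0.75 nM APE1 preincubated 15 min with compound.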
Tb PFK inh = qHTS Assay to Find Inhibitors of T. brucei phosphofructokinase | 0.17% of 330,000 active | Potency, µM (titrated, usually from 57.5 µM), for inactives: top-dose activity, negative = inhibition, most hits filed as inhibitors | T. brucei PFK, ADP-Glo luminescence | AID 485367, 2010;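 also: potency is read from the fitted curve at half-maximal effect; 0% = uninhibited 1x PFK enzyme wells and -100% = no-enzyme wells; nearly all actives have a fitted effect of over 60% in size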
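PFK 1.25 nM, F6P 0.5 mM, ATP 0.1 mM, 0.1 M TEA pH 8.0, 5 mM MgCl2, 0.01% Tween20, 0.1% BSA; 45 min RT. ADP-Glo readout. qHTS titration up to 57 uM; curves fitted, compounds curve-classed.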
FEN1 inhibitor = qHTS Assay for the Inhibitors of Human Flap endonuclease 1 (FEN1); AID 588795, 2011; Potency, µM (series often up to 114 µM), inactives show at the top dose activity change, negative = inhibition, hits mostly inhibitors; Recombinant FEN1 flap cleavage, fluorescence, 15 min; 0.35% of 390,000 active; also: potency is read from the fitted curve at half-maximal effect; nearly all actives have a fitted effect of over 65% in size
Target sequence (P39748 whole entry, looked up): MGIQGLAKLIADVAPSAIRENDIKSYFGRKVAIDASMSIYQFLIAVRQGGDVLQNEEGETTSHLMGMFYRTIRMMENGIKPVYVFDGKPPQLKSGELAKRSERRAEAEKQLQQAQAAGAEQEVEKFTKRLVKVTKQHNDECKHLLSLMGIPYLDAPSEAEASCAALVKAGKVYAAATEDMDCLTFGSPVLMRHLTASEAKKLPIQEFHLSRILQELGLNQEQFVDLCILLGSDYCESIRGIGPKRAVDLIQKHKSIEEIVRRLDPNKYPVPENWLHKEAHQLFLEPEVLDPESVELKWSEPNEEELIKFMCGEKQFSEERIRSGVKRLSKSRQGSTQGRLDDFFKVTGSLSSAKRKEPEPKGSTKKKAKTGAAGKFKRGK
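Quantitative HTS format: each compound was titrated, incubated with 10 nM nuclease for 15 min at room temperature, then challenged with flap substrate at 50 nM final. Signal change over 15 min gave concentration–effect curves.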
Tb PGK inh = qHTS Assay to Find Inhibitors of Phosphoglycerate Kinase | PGK/GAPDH coupled, Kinase-Glo luminescence, 60 min | Potency, µM (top dose mostly 57.5 µM), for inactives: top-dose activity change, negative = inhibition, hits mostly inhibitors | 0.043% of 380,000 active | AID 602233, 2012; also: potency is read from the fitted curve at half-maximal effect; nearly all actives have a fitted effect of over 60% in size
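Recombinant glycosomal PGK reaction used 1,3-bisphosphoglycerate generated in-well by GAPDH (100nM final) in 100mM TEA pH 7.6, 5mM MgCl2, 0.01% Tween-20. After 60 minutes at room temperature, ATP was read by Kinase-Glo Plus luminescence end-point.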
DNA dye displace = Counterscreen for APE1 Inhibitors: Fluorescent Dye Displacement Assay | DNA fluorescent dye displacement counterscreen, fluorescence | Potency, µM (series often up to 28.5 µM), for inactives: at the top dose activity change, negative = inhibition, actives largely listed as inhibitors | 7% of 480 active | shares compounds with APE1 inh-1 | AID 2564, 2010;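 also: loss of thiazole orange fluorescence as the dye is displaced from duplex DNA; potency is read from the fitted curve at half-maximal effect; 0% = ThO with dsDNA and no compound and -100% = ThO without dsDNA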
EndoIV counter = Counterscreen for APE1 Inhibitors: qHTS Assay for Inhibitors of Endonuclease IV. shares compounds with APE1 inh-1. E. coli Endo IV, fluorogenic AP-site DNA cleavage. Potency, µM (series often up to 27.1 µM), for the others: at the top dose activity change, negative = inhibition, actives largely listed as inhibitors. 4% of 560 active;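 also: potency is read from the fitted curve at half-maximal effect; plate controls were uninhibited enzyme wells for no effect and no enzyme buffer wells for full effect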
APE1 inh-2 = Confirmation qHTS Assay for Inhibitors of the Human Apurinic/apyrimidinic Endonuclease 1 (APE1); AID 2572, 2010; 44% of 750 active; shares compounds with APE1 inh-1; Potency, µM (doses to about 57.1 µM), for the others: at the highest dose activity change, negative = inhibition, most hits filed as inhibitors; purified APE1, fluorogenic abasic-site DNA cleavage; also: potency is read from the fitted curve at half-maximal effect; nearly all actives have a fitted effect of over 30% in size
APE1 FP = qHTS FP-Based Assay for Inhibitors of the Human Apurinic/apyrimidinic Endonuclease 1 (APE1). AID 2573, 2010. shares compounds with APE1 inh-1. 7% of 480 active. APE1 binding to TAMRA-labelled double-stranded DNA, fluorescence polarization displacement. Potency, µM (doses to about 28.5 µM), inactives show at the highest dose activity, negative = inhibition, hits mostly inhibitors; also: potency is read from the fitted curve at half-maximal effect
* = called active by the depositor; i = inactive; ? = inconclusive; · = no result shown; [ ] = remark or other dose. Unless noted, calls follow the shape of the dose curve; as a rule, active = well fitted curve in the direction sought with a large enough effect; inconclusive = small, poorly fitted or top-dose-only effect, or another doubt; inactive = no such curve, though single readings can be large; an effect the other way counts as inactive or inconclusive. Unless noted, % is scaled to controls: 0 for no effect and ±100 for the full control effect.

SMILES | TDP1 block | PI4K2A block | APE1 inh-1 | Tb PFK inh | FEN1 inhibitor | Tb PGK inh | DNA dye displace | EndoIV counter | APE1 inh-2 | APE1 FP
O[C@@](CCN1CCCCC1)(c1ccccc1)C1CCCCC1 | ? | · | -72%[21 µM] | · | · | · | -3% | 17% | 2%[24.4 µM] | ?
Cc1c(C(=O)OCC2CCCO2)[nH]c2c1C(=O)CC(c1ccco1)C2 (configuration not stated) | ? | -54* | 7.1µM* | ? | ? | ? | -4% | ? | 4.5µM* | ?
O=C(CSc1nc(-c2ccccc2)nc2ccc(F)cc12)Nc1cccc(C(=O)O)c1 | 79µM* | -1 | 2% | 2% | ? | -13% | · | · | -31% | ·
O=C(N/N=C/c1ccc2c(c1)OCO2)c1cc2ccccc2o1 | 50µM* | -1 | ? | -2% | 5% | 8% | · | · | 40µM* | ·
COc1ccc(CCn2c(O)cc3nn(-c4nc5ccccc5s4)c(=O)c-3c2C)cc1 | · | -26 | 32µM* | 16% | ? | i | ? | 9% | 16µM* | 4%
COc1cccc(/C=N/NC(=S)NC2CC3CCC2C3)c1OC (configuration not stated) | 4% | 4 | 0.56µM* | 1% | -16% | -5% | 3% | -5% | -9%[24.4 µM] | ?
O=c1cc(-c2ccc(O)cc2O)oc2ccccc12 | 12%[56.1 µM] | · | -4% | · | · | · | · | · | · | ·
Cc1cc(C)n(-c2nc(N(c3ccccc3)c3ccccc3)nc(-n3nc(C)cc3C)n2)n1 | 5% | -2 | 5% | 0% | -23% | -9% | · | · | · | ·
Fc1cc(F)cc(Nc2nc(NC3CCCC3)nc(C3CO3)n2)c1 (configuration not stated) | 2% | · | · | · | · | · | · | · | · | ·
O=S1(=O)N=C(Oc2ccc(-c3ccccc3)cc2)c2ccccc21 | 2% | · | · | · | · | · | · | · | · | ·
O=Cc1ccc(O)c(O)c1O | · | -3 | · | · | · | · | · | · | · | ·
N#Cc1nc(NCC(F)F)c2ncn(-c3cccc(Cl)c3)c2n1 | -2% | · | · | · | · | · | · | · | · | ·
Cc1ccc2nccc(/C=C/c3ccc(N(C)C)cc3)c2c1 | · | · | · | · | -8% | · | · | · | · | ·
N[C@H](C(=O)O)c1ccc(O)c(C(=O)O)c1 | 14%[56.1 µM] | · | ? | · | · | · | · | · | · | ·
Cc1cc(C(=O)O)ccc1-c1ccc(/C=C2\NC(=O)N(Cc3ccccc3Cl)C2=O)o1 | -3% | -6 | -3% | 3% | ? | ? | · | · | · | ·
COc1ccc(-n2nc3c(=O)[nH][nH]c3cc2=O)cc1 | 45µM* | -17 | ? | 1% | ? | -15% | · | · | ? | ·
O=C(OCc1cc(=O)n2ccsc2n1)c1ccccc1NCCO | 45µM* | -5 | -13% | ? | 9% | -8% | · | · | · | ·
O=C1CCCC2=C1C(c1ccc(Br)cc1)c1c([nH]c(=S)[nH]c1=O)N2 (configuration not stated) | 5% | -8 | 0% | -13% | 7% | 1% | · | · | · | ·
CC(=C(CCOC(=O)C(C)C)SSC(CCOC(=O)C(C)C)=C(C)N(C=O)Cc1cnc(C)nc1N)N(C=O)Cc1cnc(C)nc1N | · | -3 | · | · | · | · | · | · | · | ·
Nc1nc(N)nc(-c2cc(O)ccc2O)n1 | -1% | ? | -10% | -2% | -10% | -6% | · | · | · | ·
O=C(Nc1ccc(Br)cc1)c1cnn2c1NC(=C1CC1)C=C2C(F)F | · | · | 16% | · | · | · | · | · | · | ·
O=c1c(O)cc(C2Oc3cc(O)cc(O)c3CC2O)cc2c(C3Oc4cc(O)cc(O)c4CC3O)cc(O)c(O)c12 (configuration not stated) | · | · | 0.5µM* | · | · | · | · | ? | 2.5µM* | ·
CC(=O)c1ccc(NC(=O)c2ccc3nc(-c4ccco4)c(-c4ccco4)nc3c2)cc1 | 11µM* | -56* | ? | -21% | 50µM* | ? | 8.9µM* | ? | 4µM* | -46%
COc1ccc(N2CCc3c(C)nc4c(OC)cc(OC)cc4c32)c(OC)c1 | 5% | 4 | -4% | -3% | -8% | -8% | · | · | · | ·
CCOC(=O)c1cc(-c2ccc(OC)cc2)nn1-c1ccccc1C(=O)O | 7.9µM* | -3 | 2.5µM* | -2% | 17% | ? | · | · | 40µM* | ·
CCCCC(=O)OCC(=O)[C@]1(O)Cc2c(O)c3c(c(O)c2[C@H](OC2CC(NC(=O)C(F)(F)F)C(O)C(C)O2)C1)C(=O)c1c(OC)cccc1C3=O (some centres not stated) | 13% | · | · | · | · | · | · | · | · | ·
COc1ccc(N=Nc2cc(OC)c(N)cc2OC)cc1 | · | -17 | · | · | -18% | i | · | · | · | ·
CCOC(=O)N1CCC(N2Cc3cccc(C(=O)NCc4ccc5c(c4)OCO5)c3C2=O)CC1 | 50µM* | -5 | ? | ? | 3% | -10% | · | · | ? | ·
